Experimental data as given in PubChem BioAssay (NCATS).
Inconclusive results are not listed. A number with no mark means an inactive call. Calls follow the shape of the dose curve; as a rule, active = well fitted inhibition curve with a large enough effect; inconclusive = small, poorly fitted or top-dose-only effect; inactive = flat fitted curve, though single readings scatter.

Experiment: Drug repurposing screens with cells derived from glioblastoma tumor samples (AID 1345199); also: nearly all actives have a fitted effect of over 40% in size
Conditions: GBM patient neurospheres viability, ATP luminescence, 48 h; at 45.9 µM (top of the series); tumour line D
Summary of the method: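 Four patient lines of CD133+ GBM neurospheres were screened at several concentrations; hits were retested in those lines plus three slower-growing GBM lines, using 48-hour treatment and ATP-based viability.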
% is scaled to controls: 0 for no effect and ±100 for the full control effect.

SMILES | activity, negative = cell killing [%]
Cc1nc(NS(=O)(=O)c2ccc(N)cc2)nc(C)c1Br | -4.79
Cc1ccc(S(=O)(=O)O)cc1C | 0.633
CCc1ccc(S(=O)(=O)O)cc1 | -9.65
C=CC[N+]1([C@H]2C[C@H]3[C@@H]4CC[C@H]5C[C@H](O)[C@@H](N6CCOCC6)C[C@]5(C)[C@H]4CC[C@]3(C)[C@H]2OC(C)=O)CCCC1 | -12.4
O=P(O)(O)OP(=O)(O)OP(=O)(O)O | -30.2
CN1C(C(=O)Nc2ccccn2)C(=O)c2sc(Cl)cc2S1(=O)=O (stereo not given) | -14
Cc1ccc(S(=O)(=O)NCl)cc1 | 7.3
CC/C=C\C/C=C\C/C=C\CCCCCCCC(=O)O | -7.43
CC(=O)N[C@@H]([C@@H](O)[C@H](O)[C@H](O)CO)[C@@H](O)CC(=O)C(=O)O | -21.2
CNC(=O)[C@H](Cc1c[nH]c2ccccc12)NC(=O)[C@@H](CC(=O)NO)CC(C)C | -19.3
CC(C)=CCC/C(C)=C/C=C/C(C)=C/C=C/C(C)=C/C=C/C=C(C)/C=C/C=C(C)/C=C/C=C(\C)CCC=C(C)C | -12.4
FC(F)(F)C(F)(F)C(F)(F)C(F)(F)C(F)(F)C(F)(F)F | -23
CCCCC(CC)COS(=O)(=O)O (stereo not given) | -2.06
CN(CCO)CC(O)Cn1cnc2c1c(=O)n(C)c(=O)n2C (stereo not given) (tested in a mixture with another compound) | -10.7
O=C1N=C2SCCN2C(=O)C1Cc1ccc(Cl)cc1 (stereo not given) | -11.7
